Results as given in the supplement of paper PMC3545927.
The list shows a part of the results. No count for the full screen is at hand.

Biological target: furin, P09958
Assay: furin cleavage Z-score vs untreated control; higher = more cleavage, active = 3.5 or more, inactive = 1 or less, 8 variable residues between constant flanks
Procedure: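 Multiplexed peptide-cDNA fusion cleavage assay. 8-mer variable peptides flanked by constant Cys-Ala (N-term) and Ala-Gly-Asn-Ala-Ser-Ala-Ser-Ala (C-term) and conjugated to a cDNA oligonucleotide were bead-immobilised via the N-terminus. They were treated with purified furin at a 1:10 enzyme:substrate ratio in 50 mM HEPES pH 7.5, 1 mM CaCl2, 100 mM NaCl for 7.5, 15 or 30 min. Released cDNA was counted by next-generation sequencing, and log counts versus no-furin controls were lowess-adjusted and converted to robust Z-scores.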

Sequence of furin, P09958 (P09958 whole entry): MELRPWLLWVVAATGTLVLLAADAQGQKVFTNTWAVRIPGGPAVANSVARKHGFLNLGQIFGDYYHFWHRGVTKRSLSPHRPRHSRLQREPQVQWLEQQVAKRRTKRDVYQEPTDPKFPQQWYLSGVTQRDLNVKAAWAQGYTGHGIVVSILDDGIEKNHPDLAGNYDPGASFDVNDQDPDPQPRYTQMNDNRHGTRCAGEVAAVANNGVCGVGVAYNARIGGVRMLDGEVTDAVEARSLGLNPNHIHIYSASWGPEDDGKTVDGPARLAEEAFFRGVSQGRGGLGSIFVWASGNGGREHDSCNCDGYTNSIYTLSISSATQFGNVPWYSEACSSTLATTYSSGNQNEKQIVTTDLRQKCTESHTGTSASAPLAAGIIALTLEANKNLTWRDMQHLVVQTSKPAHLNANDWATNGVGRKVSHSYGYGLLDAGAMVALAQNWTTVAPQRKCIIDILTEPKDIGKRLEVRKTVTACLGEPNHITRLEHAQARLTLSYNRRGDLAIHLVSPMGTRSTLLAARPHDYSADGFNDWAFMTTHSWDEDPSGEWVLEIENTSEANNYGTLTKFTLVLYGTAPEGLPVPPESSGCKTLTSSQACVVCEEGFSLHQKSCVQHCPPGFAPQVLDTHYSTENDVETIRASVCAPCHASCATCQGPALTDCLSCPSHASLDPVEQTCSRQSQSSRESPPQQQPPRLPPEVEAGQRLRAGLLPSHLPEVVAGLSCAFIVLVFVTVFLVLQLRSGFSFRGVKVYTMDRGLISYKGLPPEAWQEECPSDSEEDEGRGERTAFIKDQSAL

Sequence	furin cleavage Z-score (7.5 min)	furin cleavage Z-score (15 min)	furin cleavage Z-score (30 min)
CASALYVGDLAGNASASA [HC297]	-0.151 (inactive)	-0.752 (inactive)	-0.26 (inactive)
CAFKHRRARFAGNASASA [FS-767]	5.47 (active)	8.44 (active)	8.1 (active)
CADSSRPARFAGNASASA [FS-987]	0.601 (inactive)	2.61	1.35
CAARQRRARFAGNASASA [FS-1186]	7.96 (active)	10.3 (active)	9.01 (active)
CALKGRPARFAGNASASA [FS-1135]	1.12	3.63 (active)	3.8 (active)
CAVEGERGFFAGNASASA [EK8]	-1.92 (inactive)	-1.33 (inactive)	-1.12 (inactive)
CAMTHRWNRFAGNASASA [FS-1545]	-0.191 (inactive)	1.1	-0.35 (inactive)
CALLLALPQRAGNASASA [HC560]	-0.644 (inactive)	-0.224 (inactive)	-1.36 (inactive)
CAEVRTSTWVAGNASASA [HC2193]	0.577 (inactive)	-0.283 (inactive)	2.14
CAIDVVCCSMAGNASASA [HC2104]	-0.251 (inactive)	0.23 (inactive)	1.61
CATTHCSGSWAGNASASA [HC1875]	-0.832 (inactive)	-0.00567 (inactive)	-1.4 (inactive)
CAPCAAEEQKAGNASASA [HC1377]	0.0863 (inactive)	-1.23 (inactive)	0.435 (inactive)
CARKKRQLYSAGNASASA [FS-2967]	7.88 (active)	8.76 (active)	9.63 (active)
CARKKRLKESAGNASASA [FS-2343]	0.749 (inactive)	2.21	1.93
CARKKRRRESAGNASASA [FS-1903]	4.55 (active)	6.12 (active)	4.85 (active)
CARNGRWEESAGNASASA [FS-3005]	-0.164 (inactive)	-0.44 (inactive)	0.183 (inactive)
CARKKRFVSSAGNASASA [FS-2213]	9.34 (active)	10.7 (active)	11.2 (active)
CASIVYEAADAGNASASA [HC266]	0.365 (inactive)	0.0281 (inactive)	0.406 (inactive)
CASVGLGKVLAGNASASA [HC1081]	0.567 (inactive)	0.113 (inactive)	1.61
CALNSRSARSAGNASASA [FS-1230]	9.33 (active)	9.86 (active)	8.45 (active)
CANKSRSARSAGNASASA [FS-467]	7.95 (active)	7.93 (active)	7.08 (active)
CASKVRKSRSAGNASASA [FS-1166]	10.9 (active)	11.3 (active)	8.46 (active)

Sequence	furin cleavage Z-score (7.5 min)	furin cleavage Z-score (15 min)	furin cleavage Z-score (30 min)
CAVLSRASRSAGNASASA [FS-104]	9.22 (active)	8.83 (active)	7.05 (active)
CAMEEHSQHLAGNASASA [HC9]	-0.427 (inactive)	0.433 (inactive)	0.518 (inactive)
CASVCGPVYCAGNASASA [HC411]	-0.739 (inactive)	-0.0378 (inactive)	0.44 (inactive)
CALSQTKQSGAGNASASA [HC947]	-0.592 (inactive)	0.456 (inactive)	-0.236 (inactive)
CAWGVLAGIAAGNASASA [HC337]	-1.66 (inactive)	-1.27 (inactive)	0.739 (inactive)
CAARPDYNPPAGNASASA [HC1305]	-1.38 (inactive)	-0.196 (inactive)	-1.47 (inactive)
CAVVCCSMSWAGNASASA [HC2088]	-0.556 (inactive)	1.09	0.406 (inactive)
CARCHARKAVAGNASASA [HC1425]	0.121 (inactive)	0.298 (inactive)	-0.417 (inactive)
CACTPCSGSWAGNASASA [HC1840]	-0.759 (inactive)	-0.736 (inactive)	-0.368 (inactive)
CAYPWPLYGNAGNASASA [HC201]	-0.792 (inactive)	1.01	-0.667 (inactive)
CAPALRSARSAGNASASA [FS-66]	0.638 (inactive)	1.37	1.27
CARLWRKSRSAGNASASA [FS-189]	9.72 (active)	8.99 (active)	8.13 (active)
CAYGSRHIRLAGNASASA [FS-1107]	0.267 (inactive)	1.21	2.07
CASKSRVSRLAGNASASA [FS-1488]	3.43	1.78	3.65 (active)
CASKSRSARSAGNASASA [FS-500]	10.3 (active)	8.51 (active)	6.45 (active)
CASAHRQPRLAGNASASA [FS-144]	0.7 (inactive)	0.218 (inactive)	0.636 (inactive)
CALNARYSRSAGNASASA [FS-52]	8.29 (active)	10.6 (active)	9.13 (active)
CASVASSSASAGNASASA [HC1259]	-0.54 (inactive)	0.0424 (inactive)	-0.501 (inactive)
CAMEECSEHLAGNASASA [HC1732]	0.304 (inactive)	-1.16 (inactive)	0.588 (inactive)
CAAVPCHRPSAGNASASA [HC2303]	0.31 (inactive)	-0.11 (inactive)	0.292 (inactive)
CALGKVIDTLAGNASASA [HC220]	-0.0125 (inactive)	0.316 (inactive)	-0.584 (inactive)
